Holding throughout (test): DAPPL (digital affinity profiling via proximity ligation, sequencing); 10 mM Tris-HCl pH 7.5, 50 mM NaCl, 1 mM DTT, 4% glycerol, room temperature, 30 min; GST-TFs on glutathione beads, 16-mer random dsDNA library, 0.1% formaldehyde crosslink after washing; high values mean tight binding
The target of one assay is T1, FEV (Homo sapiens, UniProt Q99581 1-238).
T1 sequence: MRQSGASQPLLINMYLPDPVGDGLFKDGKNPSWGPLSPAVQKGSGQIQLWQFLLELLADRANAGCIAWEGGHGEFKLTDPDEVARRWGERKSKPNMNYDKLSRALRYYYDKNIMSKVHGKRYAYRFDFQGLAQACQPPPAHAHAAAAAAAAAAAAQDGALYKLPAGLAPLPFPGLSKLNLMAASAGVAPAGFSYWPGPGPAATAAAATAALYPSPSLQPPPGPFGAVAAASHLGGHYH
The note with it: protein: recombinant; tags: N-terminal GST; dsDNA, one strand shown. Summed up: (§1)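 Beads coated with glutathione captured GST-fused human transcription factors that had been expressed in yeast, and the factors were then given DNA barcodes and pooled with a tag-only sample. The pools were incubated with 200 nmole of a random double-stranded 16-mer DNA library in Tris/NaCl/DTT/glycerol buffer for 30 min at room temperature, washed, crosslinked with 0.1% formaldehyde and proximity-ligated with BsaI/T4 ligase at 37 °C for 1 h. PCR amplification and Illumina NextSeq500 sequencing came last. Binding signal is each hexamer's read frequency for a factor divided by its frequency for the tag-only sample.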

Another assay deals with ETV5 (Homo sapiens, UniProt P41161 1-510). The note with it: protein: recombinant; tags: N-terminal GST; dsDNA, one strand shown. The method in brief: as §1
Chain of ETV5 (P41161 whole entry): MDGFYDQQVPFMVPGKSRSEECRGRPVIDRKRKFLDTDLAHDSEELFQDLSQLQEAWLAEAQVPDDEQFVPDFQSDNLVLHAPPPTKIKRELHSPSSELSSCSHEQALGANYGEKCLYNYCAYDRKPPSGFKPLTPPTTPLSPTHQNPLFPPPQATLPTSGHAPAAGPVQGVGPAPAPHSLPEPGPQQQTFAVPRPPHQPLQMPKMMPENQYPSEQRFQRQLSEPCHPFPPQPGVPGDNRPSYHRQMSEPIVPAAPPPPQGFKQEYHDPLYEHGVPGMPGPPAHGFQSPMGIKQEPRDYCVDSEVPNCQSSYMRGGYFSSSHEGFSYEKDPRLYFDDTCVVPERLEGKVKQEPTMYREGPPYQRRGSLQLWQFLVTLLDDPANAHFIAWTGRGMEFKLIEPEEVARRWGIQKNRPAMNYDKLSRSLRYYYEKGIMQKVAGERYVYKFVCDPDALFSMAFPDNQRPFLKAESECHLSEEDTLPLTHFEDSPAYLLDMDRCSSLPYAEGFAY
Another assay addresses HSF1 (Homo sapiens, UniProt Q00613 1-529). The note with it: protein: recombinant; tags: N-terminal GST; chain copies: 3; dsDNA, one strand shown. The method in brief: as §1
In the next assay the target is T2, SPIC (Homo sapiens, UniProt Q8N5J4 1-248).
T2 sequence: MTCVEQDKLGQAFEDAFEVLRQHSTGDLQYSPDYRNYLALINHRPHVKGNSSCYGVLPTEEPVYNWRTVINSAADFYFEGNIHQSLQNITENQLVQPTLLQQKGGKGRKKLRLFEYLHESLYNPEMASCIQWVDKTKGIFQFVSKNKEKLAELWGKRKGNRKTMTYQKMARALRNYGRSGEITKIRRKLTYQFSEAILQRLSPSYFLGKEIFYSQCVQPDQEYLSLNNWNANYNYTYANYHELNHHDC
The note with it: protein: recombinant; tags: N-terminal GST; dsDNA, one strand shown. Summed up:
as §1

A further assay concerns the target ELF4 (Homo sapiens, UniProt Q99607 1-663). The note with it: protein: recombinant; tags: N-terminal GST; dsDNA, one strand shown. Summed up: as §1
The next assay deals with T3, ELK4 (Homo sapiens, UniProt P28324-2 1-405).
T3 sequence: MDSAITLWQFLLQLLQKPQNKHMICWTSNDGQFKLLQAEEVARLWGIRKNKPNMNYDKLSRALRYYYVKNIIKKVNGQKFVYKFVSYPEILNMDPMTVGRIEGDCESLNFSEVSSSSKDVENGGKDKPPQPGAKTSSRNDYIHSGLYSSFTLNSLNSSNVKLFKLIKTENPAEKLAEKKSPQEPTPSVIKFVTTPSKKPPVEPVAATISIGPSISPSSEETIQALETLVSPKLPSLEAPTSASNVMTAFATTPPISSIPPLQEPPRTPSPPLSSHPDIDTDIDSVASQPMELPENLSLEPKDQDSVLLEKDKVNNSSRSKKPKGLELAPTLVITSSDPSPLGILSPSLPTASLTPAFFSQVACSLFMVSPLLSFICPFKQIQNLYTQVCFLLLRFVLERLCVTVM
The note with it: protein: recombinant; tags: N-terminal GST; dsDNA, one strand shown. Summed up:
as §1

A further assay deals with T4, ETV2 (Homo sapiens, UniProt O00321 1-342).
T4 sequence: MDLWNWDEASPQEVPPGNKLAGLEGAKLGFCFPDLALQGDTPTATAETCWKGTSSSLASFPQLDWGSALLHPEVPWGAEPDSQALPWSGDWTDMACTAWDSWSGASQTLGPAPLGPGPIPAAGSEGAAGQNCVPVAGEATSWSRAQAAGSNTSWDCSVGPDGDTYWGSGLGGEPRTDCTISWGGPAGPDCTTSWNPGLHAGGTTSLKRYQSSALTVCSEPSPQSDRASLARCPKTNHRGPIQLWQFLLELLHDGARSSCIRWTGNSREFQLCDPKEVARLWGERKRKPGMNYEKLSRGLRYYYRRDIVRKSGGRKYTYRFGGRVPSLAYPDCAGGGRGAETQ
The note with it: protein: recombinant; tags: N-terminal GST; dsDNA, one strand shown. Summed up: as §1

Another assay has as its target T5, ELF3 (Homo sapiens, UniProt P78545 1-371).
T5 sequence: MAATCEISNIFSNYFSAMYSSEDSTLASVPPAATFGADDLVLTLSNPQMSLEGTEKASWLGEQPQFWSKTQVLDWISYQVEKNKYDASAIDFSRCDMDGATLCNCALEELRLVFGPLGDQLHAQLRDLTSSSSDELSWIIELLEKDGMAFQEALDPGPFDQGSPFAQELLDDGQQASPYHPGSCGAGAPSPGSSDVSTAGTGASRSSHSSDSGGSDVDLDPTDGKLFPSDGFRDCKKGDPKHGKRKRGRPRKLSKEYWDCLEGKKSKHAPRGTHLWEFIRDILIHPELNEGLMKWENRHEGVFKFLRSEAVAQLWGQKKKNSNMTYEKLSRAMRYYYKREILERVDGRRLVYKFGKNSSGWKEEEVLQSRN
As to conditions: protein: recombinant; tags: N-terminal GST; dsDNA, one strand shown. The method in brief: as §1

Another assay concerns the target CRX (Homo sapiens, UniProt O43186 1-299). The note with it: protein: recombinant; tags: N-terminal GST; dsDNA, one strand shown. The method in brief: as §1
Another assay deals with ETV1 (Homo sapiens, UniProt P50549 1-477). As to conditions: protein: recombinant; tags: N-terminal GST; dsDNA, one strand shown. Summed up: as §1
Chain of ETV1 (P50549 whole entry): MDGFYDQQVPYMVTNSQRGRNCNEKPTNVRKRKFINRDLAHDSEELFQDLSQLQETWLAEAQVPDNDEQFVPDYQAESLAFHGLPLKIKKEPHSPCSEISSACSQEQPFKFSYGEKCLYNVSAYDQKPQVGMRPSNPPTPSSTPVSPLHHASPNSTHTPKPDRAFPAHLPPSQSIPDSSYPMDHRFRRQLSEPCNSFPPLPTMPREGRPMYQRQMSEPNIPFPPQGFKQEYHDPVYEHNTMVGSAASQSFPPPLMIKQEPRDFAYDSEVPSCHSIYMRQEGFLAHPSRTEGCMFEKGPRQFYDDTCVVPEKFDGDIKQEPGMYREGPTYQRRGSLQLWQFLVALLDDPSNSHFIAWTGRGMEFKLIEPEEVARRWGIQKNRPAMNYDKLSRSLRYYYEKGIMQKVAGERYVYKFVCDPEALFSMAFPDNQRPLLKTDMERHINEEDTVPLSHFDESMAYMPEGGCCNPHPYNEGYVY
For another assay, the target named is T6, ERF (Homo sapiens, UniProt P50548 1-548).
T6 sequence: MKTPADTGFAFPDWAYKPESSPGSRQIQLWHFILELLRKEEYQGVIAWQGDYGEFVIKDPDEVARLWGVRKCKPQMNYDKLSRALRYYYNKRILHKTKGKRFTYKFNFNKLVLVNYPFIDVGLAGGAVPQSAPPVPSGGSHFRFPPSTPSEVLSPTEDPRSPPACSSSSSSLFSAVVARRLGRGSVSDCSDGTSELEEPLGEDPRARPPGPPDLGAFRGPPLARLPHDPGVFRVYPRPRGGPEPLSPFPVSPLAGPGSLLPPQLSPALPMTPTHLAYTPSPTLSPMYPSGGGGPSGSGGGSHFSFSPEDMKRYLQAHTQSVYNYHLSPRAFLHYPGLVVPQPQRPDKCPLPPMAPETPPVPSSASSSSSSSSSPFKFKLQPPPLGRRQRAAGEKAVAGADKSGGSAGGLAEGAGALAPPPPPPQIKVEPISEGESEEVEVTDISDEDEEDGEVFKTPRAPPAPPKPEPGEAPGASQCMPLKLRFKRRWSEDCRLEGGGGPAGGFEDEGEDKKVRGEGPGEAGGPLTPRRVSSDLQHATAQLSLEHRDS
As to conditions: protein: recombinant; tags: N-terminal GST; dsDNA, one strand shown. Summed up: as §1

The target in another assay is T7, ETV3L (Homo sapiens, UniProt Q6ZN32 1-361).
T7 sequence: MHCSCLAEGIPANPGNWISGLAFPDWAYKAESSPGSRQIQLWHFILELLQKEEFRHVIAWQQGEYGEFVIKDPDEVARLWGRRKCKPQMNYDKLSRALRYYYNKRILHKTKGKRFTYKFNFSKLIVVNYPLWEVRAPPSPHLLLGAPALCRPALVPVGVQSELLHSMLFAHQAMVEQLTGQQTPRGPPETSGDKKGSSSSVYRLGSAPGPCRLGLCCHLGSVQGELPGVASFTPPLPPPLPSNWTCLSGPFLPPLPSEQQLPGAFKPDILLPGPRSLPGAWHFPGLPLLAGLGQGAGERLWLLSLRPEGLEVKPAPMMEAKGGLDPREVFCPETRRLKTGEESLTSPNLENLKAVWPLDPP
As to conditions: protein: recombinant; tags: N-terminal GST; dsDNA, one strand shown. Summed up: as §1

The next assay concerns the target T8, ETS2 (Homo sapiens, UniProt P15036 1-469).
T8 sequence: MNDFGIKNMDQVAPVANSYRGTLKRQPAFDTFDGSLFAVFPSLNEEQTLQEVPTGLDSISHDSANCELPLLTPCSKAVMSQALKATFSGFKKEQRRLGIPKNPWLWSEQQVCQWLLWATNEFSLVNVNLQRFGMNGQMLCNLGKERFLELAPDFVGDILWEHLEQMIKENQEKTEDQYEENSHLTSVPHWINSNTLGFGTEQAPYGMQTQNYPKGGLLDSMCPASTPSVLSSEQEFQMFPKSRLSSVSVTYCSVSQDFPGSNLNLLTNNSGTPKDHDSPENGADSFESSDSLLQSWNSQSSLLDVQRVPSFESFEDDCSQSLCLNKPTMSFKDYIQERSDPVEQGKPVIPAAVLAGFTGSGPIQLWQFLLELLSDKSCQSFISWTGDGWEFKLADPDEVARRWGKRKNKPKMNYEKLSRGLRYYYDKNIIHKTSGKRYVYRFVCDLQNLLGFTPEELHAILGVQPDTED
As to conditions: protein: recombinant; tags: N-terminal GST; dsDNA, one strand shown. The method in brief: as §1

The target in the next assay is T9, SPDEF (Homo sapiens, UniProt O95238 1-335).
T9 sequence: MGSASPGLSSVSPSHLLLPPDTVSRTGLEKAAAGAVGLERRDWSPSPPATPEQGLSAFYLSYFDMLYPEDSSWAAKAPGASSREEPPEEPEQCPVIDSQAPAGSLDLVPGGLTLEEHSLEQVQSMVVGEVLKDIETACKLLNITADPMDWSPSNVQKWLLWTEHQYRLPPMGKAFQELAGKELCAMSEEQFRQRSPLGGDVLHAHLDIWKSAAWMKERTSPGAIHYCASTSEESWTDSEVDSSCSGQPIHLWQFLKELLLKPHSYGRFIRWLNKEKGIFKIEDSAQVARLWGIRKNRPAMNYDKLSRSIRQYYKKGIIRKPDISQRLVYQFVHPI
The note with it: protein: recombinant; tags: N-terminal GST; dsDNA, one strand shown. The method in brief: as §1

For the next assay, the target named is T10, ETV7 (Homo sapiens, UniProt Q9Y603 1-341).
T10 sequence: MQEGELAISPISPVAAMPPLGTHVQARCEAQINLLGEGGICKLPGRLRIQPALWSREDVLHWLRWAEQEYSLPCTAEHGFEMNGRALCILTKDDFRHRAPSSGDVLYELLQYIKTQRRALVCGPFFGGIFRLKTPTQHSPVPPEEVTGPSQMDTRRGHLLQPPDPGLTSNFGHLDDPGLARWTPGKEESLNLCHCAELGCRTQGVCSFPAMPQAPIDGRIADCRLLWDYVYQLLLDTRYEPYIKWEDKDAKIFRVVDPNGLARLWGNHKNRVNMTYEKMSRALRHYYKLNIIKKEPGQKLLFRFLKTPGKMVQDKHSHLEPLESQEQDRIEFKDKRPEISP
As to conditions: protein: recombinant; tags: N-terminal GST; dsDNA, one strand shown. Summed up:
as §1

The target of another assay is T11, ELF5 (Homo sapiens, UniProt Q9UKW6-2 1-255).
T11 sequence: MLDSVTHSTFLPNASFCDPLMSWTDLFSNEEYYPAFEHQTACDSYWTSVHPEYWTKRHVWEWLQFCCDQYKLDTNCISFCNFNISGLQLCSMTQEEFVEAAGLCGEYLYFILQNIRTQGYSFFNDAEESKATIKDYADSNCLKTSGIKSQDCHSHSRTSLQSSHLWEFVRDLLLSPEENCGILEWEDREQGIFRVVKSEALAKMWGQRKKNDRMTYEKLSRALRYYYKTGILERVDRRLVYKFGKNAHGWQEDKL
As to conditions: protein: recombinant; tags: N-terminal GST; dsDNA, one strand shown. The method in brief: as §1

For the next assay, the target named is T12, ETV3 (Homo sapiens, UniProt P41162-2 1-143).
T12 sequence: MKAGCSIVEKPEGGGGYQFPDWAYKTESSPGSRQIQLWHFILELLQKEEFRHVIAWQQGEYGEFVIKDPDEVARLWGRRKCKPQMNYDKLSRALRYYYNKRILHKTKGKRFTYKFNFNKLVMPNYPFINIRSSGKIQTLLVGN
The note with it: protein: recombinant; tags: N-terminal GST; dsDNA, one strand shown. Summed up: as §1

Another assay has as its target ETV6 (Homo sapiens, UniProt P41212 1-452). The note with it: protein: recombinant; tags: N-terminal GST; dsDNA, one strand shown. The method in brief:
as §1

Chain of ELF4 (Q99607 whole entry): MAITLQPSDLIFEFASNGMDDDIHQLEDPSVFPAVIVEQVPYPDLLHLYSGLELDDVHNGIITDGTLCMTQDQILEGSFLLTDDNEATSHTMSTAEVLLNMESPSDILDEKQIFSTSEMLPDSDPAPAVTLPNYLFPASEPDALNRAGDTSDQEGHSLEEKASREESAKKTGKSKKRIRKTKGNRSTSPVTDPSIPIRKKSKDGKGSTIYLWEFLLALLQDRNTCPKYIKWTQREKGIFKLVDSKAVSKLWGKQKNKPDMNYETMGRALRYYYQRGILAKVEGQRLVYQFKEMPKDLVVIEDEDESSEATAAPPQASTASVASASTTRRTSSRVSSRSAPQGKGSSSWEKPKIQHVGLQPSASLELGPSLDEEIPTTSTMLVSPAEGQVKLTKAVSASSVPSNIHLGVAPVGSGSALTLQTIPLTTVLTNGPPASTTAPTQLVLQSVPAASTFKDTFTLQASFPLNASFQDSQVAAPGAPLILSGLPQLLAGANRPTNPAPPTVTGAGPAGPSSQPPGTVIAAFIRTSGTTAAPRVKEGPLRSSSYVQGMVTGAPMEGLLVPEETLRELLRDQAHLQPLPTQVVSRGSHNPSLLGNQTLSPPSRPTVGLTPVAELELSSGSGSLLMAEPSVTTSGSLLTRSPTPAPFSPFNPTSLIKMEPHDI
Chain of HSF1 (Q00613 whole entry): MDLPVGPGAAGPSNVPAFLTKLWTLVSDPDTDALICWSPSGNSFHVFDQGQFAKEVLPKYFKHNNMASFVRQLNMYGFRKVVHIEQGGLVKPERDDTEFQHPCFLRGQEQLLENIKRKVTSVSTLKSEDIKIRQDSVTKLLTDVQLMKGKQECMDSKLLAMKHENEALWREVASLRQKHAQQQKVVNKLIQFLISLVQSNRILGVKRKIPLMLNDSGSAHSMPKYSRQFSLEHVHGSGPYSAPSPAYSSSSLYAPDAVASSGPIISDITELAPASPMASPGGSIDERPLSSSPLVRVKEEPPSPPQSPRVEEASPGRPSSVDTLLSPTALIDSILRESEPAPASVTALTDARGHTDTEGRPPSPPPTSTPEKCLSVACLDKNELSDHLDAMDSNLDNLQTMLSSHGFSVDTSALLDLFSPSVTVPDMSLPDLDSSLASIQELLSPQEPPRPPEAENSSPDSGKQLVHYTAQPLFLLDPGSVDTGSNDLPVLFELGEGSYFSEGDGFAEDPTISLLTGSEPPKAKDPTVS
Chain of CRX (O43186 whole entry): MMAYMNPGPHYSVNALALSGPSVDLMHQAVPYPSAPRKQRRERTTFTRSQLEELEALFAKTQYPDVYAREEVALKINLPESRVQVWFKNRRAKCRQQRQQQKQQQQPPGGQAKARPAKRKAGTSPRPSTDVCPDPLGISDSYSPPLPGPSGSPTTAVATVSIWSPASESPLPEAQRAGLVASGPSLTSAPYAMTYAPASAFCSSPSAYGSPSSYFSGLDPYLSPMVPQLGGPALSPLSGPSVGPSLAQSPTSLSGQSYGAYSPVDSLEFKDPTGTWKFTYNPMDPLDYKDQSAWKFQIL
Chain of ETV6 (P41212 whole entry): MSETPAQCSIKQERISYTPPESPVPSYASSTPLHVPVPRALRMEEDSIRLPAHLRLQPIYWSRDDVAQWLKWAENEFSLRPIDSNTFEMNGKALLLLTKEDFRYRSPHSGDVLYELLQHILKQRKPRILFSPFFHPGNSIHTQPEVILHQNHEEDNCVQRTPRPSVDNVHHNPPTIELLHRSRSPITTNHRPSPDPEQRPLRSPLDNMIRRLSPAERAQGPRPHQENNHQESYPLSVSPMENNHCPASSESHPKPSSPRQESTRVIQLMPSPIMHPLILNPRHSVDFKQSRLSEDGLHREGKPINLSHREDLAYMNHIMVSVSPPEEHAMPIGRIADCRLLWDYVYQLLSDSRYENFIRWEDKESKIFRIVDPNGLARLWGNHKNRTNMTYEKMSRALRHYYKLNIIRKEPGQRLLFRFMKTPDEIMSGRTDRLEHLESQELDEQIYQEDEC

Regarding TCTGCC, the binding signal with FEV was 1.38 fold enrichment (6-mer frequency, TF over GST control); with ETV5, 1.27 fold enrichment (6-mer frequency, TF over GST control); with HSF1 it was 1.35 fold enrichment (6-mer frequency, TF over GST control); with SPIC, 1.31 fold enrichment (6-mer frequency, TF over GST control); with ELF4, 1.53 fold enrichment (6-mer frequency, TF over GST control); in the assay with ELK4, 1.59 fold enrichment (6-mer frequency, TF over GST control). In addition, the binding signal with ETV2 is 1.24 fold enrichment (6-mer frequency, TF over GST control); with ELF3 it was 1.28 fold enrichment (6-mer frequency, TF over GST control); with CRX, 1.21 fold enrichment (6-mer frequency, TF over GST control); in the assay with ETV1 it was 1.36 fold enrichment (6-mer frequency, TF over GST control); with ERF, 1.35 fold enrichment (6-mer frequency, TF over GST control); with ETV3L, 1.31 fold enrichment (6-mer frequency, TF over GST control). Moreover, the binding signal in the assay with ETS2 is 1.45 fold enrichment (6-mer frequency, TF over GST control); in the assay with SPDEF it was 1.26 fold enrichment (6-mer frequency, TF over GST control); in the assay with ETV7, 1.49 fold enrichment (6-mer frequency, TF over GST control); in the assay with ELF5, 1.31 fold enrichment (6-mer frequency, TF over GST control); with ETV3, 1.35 fold enrichment (6-mer frequency, TF over GST control); with ETV6, 1.32 fold enrichment (6-mer frequency, TF over GST control).

The record behind these values is PMC7862700, “An all-to-all approach to the identification of sequence-specific readers for epigenetic DNA modifications on cytosine”.
